Reference: PubChem BioAssay AID2405 (Southern Research Specialized Biocontainment Screening …, 2010)

assay: RSV cytopathic effect inhibition in HEp-2 – cell-based, probe candidates (AID 2405); details: HEp-2 cells, active compounds read high; at 100 µM unless noted; call rule not given here

Maximum inhibition, inactive:
CC1CCCC(C)N1CCCNC(=O)c1cc2c(s1)-c1ccccc1OC2 (stereo not drawn) 0.79% [at 0.78 µM]
O=c1c2cc(Br)ccc2nc2n1CC/C2=C/c1ccccc1 10.8%
COc1cccc(NC(=O)CSc2nc3ccccc3c(=O)n2-c2ccc(F)cc2)c1 48.3%
O=c1c2cccc(Cl)c2nc2n1CCC2 1.74% [at 50 µM]
O=C(Nc1nc(-c2ccc(Cl)cc2)cs1)c1ccccc1Cl 4.1%
O=C(CSc1nc2cccc(F)c2c(=O)n1-c1ccccc1)Nc1ccc2c(c1)CCC2 20.4%
O=c1c2cc(I)ccc2nc2n1CCC2 5.94%
C=CCN(C(=O)c1ccccc1Cl)c1nc(-c2ccc(OC)cc2)cs1 7.65%
COc1ccc(-c2csc(N(CCCN(C)C)C(=O)c3ccccc3C)n2)cc1 0.96% [at 0.2 µM]
COc1ccc(-c2csc(NC(=O)c3ccc(Cl)cc3)n2)cc1 0.97% [at 25 µM]
CCCCN(C(=O)c1ccccc1Cl)c1nc(-c2ccc(OC)cc2)cs1 5.05% [at 25 µM]
CC1CC(C)CN(CCCNC(=O)c2cc3c(s2)-c2ccccc2OC3)C1 (stereo not drawn) 1.49% [at 25 µM]
O=C(Nc1nc(-c2ccc(Cl)cc2)cs1)c1cccc(Cl)c1 6.93% [at 25 µM]
COc1ccc(-c2csc(N(C)C(=O)c3ccccc3Cl)n2)cc1 2.66% [at 12.5 µM]
CC1CCCN(CCCNC(=O)c2cc3c(s2)-c2ccccc2OC3)C1 (stereo not drawn) 3.5% [at 25 µM]
OC1c2cc(Br)ccc2N=C2CCCN21 (stereo not drawn) 13.5%
CC1CC(C)CN(C(=O)CSc2nc3ccccc3c(=O)n2-c2ccc(F)cc2)C1 (stereo not drawn) 2.13%
CC1(O)c2cc(Br)ccc2N=C2CCCN21 (stereo not drawn) 2.76%
COc1ccc(-c2csc(N(Cc3ccccc3)C(=O)c3ccccc3Cl)n2)cc1 10.1% [at 25 µM]
OC1c2c(F)cccc2N=C2CCCN21 (stereo not drawn) 0.86%
Nc1ccc2nc3n(c(=O)c2c1)CCC3 1.81% [at 12.5 µM]
O=C(CSc1nc2ccccc2c(=O)n1-c1ccc(Cl)cc1)Nc1ccc2c(c1)CCC2 11.5% [at 25 µM]
Cc1cccc2nc3n(c(=O)c12)CCC3 1.49% [at 25 µM]
Oc1ccccc1C(Nc1nccs1)c1ccc2cccnc2c1O (stereo not drawn) 4.97% [at 12.5 µM]
O=C(Nc1nc(-c2ccccc2)cs1)c1ccccc1Cl 45.7% [at 12.5 µM]
COc1cccc(C(NC(=O)c2ccccc2)c2ccc3cccnc3c2O)c1 (stereo not drawn) 3.45% [at 12.5 µM]
O=C(CSc1nc2ccc(F)cc2c(=O)n1-c1ccccc1)Nc1ccc2c(c1)CCC2 14.7%
O=C(CSc1nc2ccccc2c(=O)n1-c1ccc(Cl)c(Cl)c1)Nc1ccc2c(c1)CCC2 5.37%
